Test results: PubChem BioAssay AID1851 (National Center for Advancing Translational Sciences (NCATS), 2009)
Out of some 16,000 compounds screened, about 5,100 (32%) were called active. Roughly 25% stayed inconclusive and do not appear here. Some of the results follow. A number with no mark means an inactive call. The call rests on the fitted dose curve; in most records, active means well fitted curve in the direction sought with a large enough effect; inconclusive means small, poorly fitted or top-dose-only effect, or effect the other way; inactive means no such curve, though single readings can be large or run the other way.

Target: Cytochrome P450 3A4 (Homo sapiens) (UniProt P08684)
Sequence (P08684 whole entry, looked up): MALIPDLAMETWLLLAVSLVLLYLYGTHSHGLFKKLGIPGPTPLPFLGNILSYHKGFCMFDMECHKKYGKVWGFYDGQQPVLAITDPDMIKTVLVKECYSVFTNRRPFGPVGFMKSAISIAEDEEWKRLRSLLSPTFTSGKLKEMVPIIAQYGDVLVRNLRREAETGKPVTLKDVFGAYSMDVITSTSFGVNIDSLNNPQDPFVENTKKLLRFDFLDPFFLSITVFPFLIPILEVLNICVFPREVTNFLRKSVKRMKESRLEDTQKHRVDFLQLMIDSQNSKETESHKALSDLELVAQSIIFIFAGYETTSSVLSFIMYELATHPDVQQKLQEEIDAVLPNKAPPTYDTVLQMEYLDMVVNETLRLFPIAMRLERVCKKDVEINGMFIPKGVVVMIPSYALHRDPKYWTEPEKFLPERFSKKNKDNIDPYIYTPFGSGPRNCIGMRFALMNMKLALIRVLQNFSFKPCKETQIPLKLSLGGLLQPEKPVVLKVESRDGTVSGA
Experiment: Cytochrome panel assay with activity outcomes
Details: recombinant CYP, pro-luciferin dealkylation, luminescence, p450-cyp3a4; series mostly up to 57.1 µM; activity, negative = inhibition: at the top concentration
On the % scale 0 is the no-effect control and ±100 the full control effect.

For `CCC(=O)Nc1ccc(/C(C)=N\NS(=O)(=O)c2ccc(C)cc2)cc1`, which activity, negative = inhibition is on record?
Its activity, negative = inhibition is -25.1% [at 2.29 µM].

How did the “activity, negative = inhibition” value turn out when `S=C(Nc1ccccc1)Nc1ccc(OCc2ccccc2)cc1` was run?
The value was -16.9%.

Which activity, negative = inhibition does the source give for `CN=C(N)/N=C(\N)Nc1cc2ccccc2c2ccccc12` here?
The activity, negative = inhibition was -14.5% [at 11.4 µM].

Which activity, negative = inhibition does the source give for `O=C1c2ccccc2C(=O)N1C[C@]1(C(=O)O)NCCS1(=O)=O` here?
The activity, negative = inhibition was 8.42% [at 11.4 µM].

For `CC(=O)N1N=C(c2cccc([N+](=O)[O-])c2)OC1c1ccc(Cl)cc1Cl` (stereo unspecified), which activity, negative = inhibition is on record?
Its activity, negative = inhibition is 11.9% [at 2.29 µM].

For `CCC(C)NC(=O)C1CC(c2ccc(OC)cc2)=NO1` (stereo unspecified), which “activity, negative = inhibition” value is on record?
The value was 20.4%.

`COc1ccc2[nH]cc(CCNc3cc(-c4ccccc4C)ncn3)c2c1` was tested. Which AC50 did it give?
The AC50 was 5.01 µM (active).

For `CSc1ccc(S(=O)(=O)Nc2ccc3c4c(cccc24)CC3)cc1`, which AC50 is on record?
The AC50 was 5.01 µM (active).

With `C/C(=C/C(=O)NCc1ccccc1)C(=O)O` as the compound, how does the “activity, negative = inhibition” value read?
Its value is 9.5%.

`COc1ccccc1CNS(=O)(=O)c1ccc2[nH]cc(C(=O)O)c(=O)c2c1` was tested. Which “activity, negative = inhibition” value did it give?
The value was -19.8%.

With `CO[C@@H]1COC(=O)[C@H](C)NC(=O)[C@@H](C)COC(=O)CCC[C@H]1C` as the compound, how does the “activity, negative = inhibition” value read?
Its value is -21.6% [at 11.4 µM].

`COCCNC(=O)[C@H](C)[C@@H]1C[C@@]1(C)[C@@H](NC(=O)OCc1ccccc1)c1ccccc1` was tested. Which AC50 did it give?
Its AC50 is 7.94 µM (active).

For `CN1CCN(C(=O)c2ccc(-n3cccc3)cc2)CC1`, which “activity, negative = inhibition” value is on record?
The value was -11.5%.

How did the AC50 turn out when `COc1ccc(Oc2ncc3nc(-c4ccc(F)cc4)c(=O)n(Cc4cccs4)c3n2)cc1` was run?
The AC50 was 15.8 µM (active).

For `CC(C)CN(CC(C)C)S(=O)(=O)N1CCC(C(=O)NCc2ccc(F)cc2)CC1`, which AC50 is on record?
The AC50 was 15.8 µM (active).

For `CC1(O)CC(=O)N(c2ccccc2)O1` (stereo unspecified), which activity, negative = inhibition is on record?
The activity, negative = inhibition was 1.65% [at 2.29 µM].

With `CS(=O)(=O)c1ccccc1-c1nc(-c2cc(C(F)(F)F)cc(C(F)(F)F)c2)no1` as the compound, how does the activity, negative = inhibition read?
Its activity, negative = inhibition is 4.25% [at 2.29 µM].

With `Cc1nc(NC(=O)c2ccccc2)sc1-c1csc(Nc2ccc(F)cc2)n1` as the compound, how does the AC50 read?
The AC50 was 10 µM (active).

For `CCN1CC=C2C(C#N)=C(N)C(C#N)(C#N)[C@H](c3ccoc3)[C@H]2C1`, which AC50 is on record?
The AC50 was 11.2 µM (active).

How did the AC50 turn out when `FC(F)(F)c1ccc(N2CCOCC2)c(Nc2nc3ccccc3n3cnnc23)c1` was run?
The AC50 was 22.4 µM (active).

Which AC50 does the source give for `COC(=O)c1c(-c2cc(OC)c(OC)c(OC)c2)c2ccc(OCc3ccccn3)cc2c(=O)n1-c1ccc(N)cc1` here?
The AC50 was 0.398 µM (active).

With `CCC/C=C(\CCC)C(NS(=O)(=O)c1ccc(C(F)(F)F)cc1)c1ccccc1` (stereo unspecified) as the compound, how does the AC50 read?
The AC50 was 10 µM (active).

`CCOc1cc(C2NN=C(c3ccccc3)S2)ccc1OCc1ccccc1Cl` (stereo unspecified) was tested. Which activity, negative = inhibition did it give?
Its activity, negative = inhibition is 7.68% [at 2.29 µM].

For `COc1cccc([C@@H]2Oc3ccc(OC)cc3/C(=N/O[C@@H](C)CN3CCCc4nc(C)c(C)cc43)[C@@H]2O)c1`, which AC50 is on record?
Its AC50 is 3.16 µM (active).

For `C1CCN(CC[C@@H]2CCCCN2)CC1`, which activity, negative = inhibition is on record?
Its activity, negative = inhibition is -2.6% [at 11.4 µM].

`COc1ccc(-c2nc3ccccc3c(=O)n2N)cc1` was tested. Which activity, negative = inhibition did it give?
Its activity, negative = inhibition is -5.9% [at 11.4 µM].

How did the activity, negative = inhibition turn out when `O[C@H](C[C@@H]1CCCCN1)c1ccc2c(c1)oc1ccccc12` was run?
Its activity, negative = inhibition is -5% [at 11.4 µM].

`COCCCNCCCCOc1c(Cl)cc(C)cc1Br` was tested. Which activity, negative = inhibition did it give?
Its activity, negative = inhibition is -14.4% [at 2.29 µM].

With `CCN1CCN(Cc2ccc(NC(=O)Nc3cccs3)cc2)CC1` as the compound, how does the “activity, negative = inhibition” value read?
Its value is -16.6%.

Which AC50 does the source give for `O=C(CNC(=O)c1cccs1)NCC(=O)OCc1ccc(Cl)cc1Cl` here?
The AC50 was 7.08 µM (active).

Which AC50 does the source give for `O=C(CSCc1ccccc1Cl)NN1C(=O)c2ccccc2C1=O` here?
The AC50 was 14.1 µM (active).

With `COc1ccc(C(=O)Nc2ccc(Cl)cc2C(=O)NCCN2CCOCC2)cc1` as the compound, how does the AC50 read?
The AC50 was 14.1 µM (active).

`CC(C)=CCC/C(C)=C/CO/N=C1/C[C@@H](O)[C@@H](O)[C@@H]2[C@@H]3C(=O)N(Cc4ccccc4)C(=O)[C@H]3CC[C@@H]12` was tested. Which activity, negative = inhibition did it give?
Its activity, negative = inhibition is -7.78% [at 11.4 µM].

For `Cc1cc(OC(=O)c2ccc(Cl)cc2Cl)nc(C)n1`, which “activity, negative = inhibition” value is on record?
Its value is -8.46%.

For `CN=c1nc(-c2ccccc2)n(-c2ccccc2)s1`, which AC50 is on record?
The AC50 was 31.6 µM (active).

How did the AC50 turn out when `COc1ccc(C(=O)N2CCC3(CCN(Cc4ccncc4)CC3)CC2)cc1` was run?
The AC50 was 15.8 µM (active).

Which “activity, negative = inhibition” value does the source give for `Cc1ccc(C2C(C(=O)c3ccco3)=C(O)C(=O)N2c2nnc(C)s2)cc1` (stereo unspecified) here?
The value was -17.9%.

Which “activity, negative = inhibition” value does the source give for `CC(C)NC(=O)N1CCC2(CC1)CCN(C(=O)c1cccn1C)CC2` here?
Its value is -9.8%.

With `CCOC(=O)c1c(NC(=O)c2c(C)noc2C)sc2c1CCCCC2` as the compound, how does the “activity, negative = inhibition” value read?
Its value is -8.22%.

`Cc1ccc(C(=O)CN(C(=O)c2ccc(Cl)cc2)N2C(=O)c3ccccc3C2=O)cc1` was tested. Which AC50 did it give?
Its AC50 is 10 µM (active).

How did the AC50 turn out when `O=C(CSc1nc2ccccc2c(=O)n1CCCC(=O)N1CCCC1)NCc1ccco1` was run?
Its AC50 is 6.31 µM (active).

How did the activity, negative = inhibition turn out when `CC(C)c1ccc(NC(=O)N(CCc2nc3ccccc3[nH]2)C2CCCC2)cc1` was run?
The activity, negative = inhibition was -18.7% [at 2.29 µM].

Which activity, negative = inhibition does the source give for `CCCOc1ccc(N2C(=O)CC(S/C(N)=N/N=C(\C)c3cccs3)C2=O)cc1` (stereo unspecified) here?
The activity, negative = inhibition was 7.2% [at 2.29 µM].

How did the “activity, negative = inhibition” value turn out when `CC(C)[C@H](CO)Nc1nc(Nc2ccc(C(=O)O)c(Cl)c2)c2ncn(C(C)C)c2n1` was run?
The value was -24.8%.

Which AC50 does the source give for `COc1ccc(C(C(=O)NC2CCCCC2)N(C(=O)Cc2c[nH]c3ccccc23)c2ccc(NC(C)=O)cc2)cc1OC` (stereo unspecified) here?
Its AC50 is 3.16 µM (active).

Which activity, negative = inhibition does the source give for `O=C(O)C[C@H](Cc1ccc2c(c1)OCO2)C(=O)O` here?
The activity, negative = inhibition was -6.76% [at 11.4 µM].

How did the “activity, negative = inhibition” value turn out when `COCC(=O)N1CCC2(CCCN(Cc3ccccc3OC)C2)CC1` was run?
Its value is -17.4%.

`CCCCC(=O)Nc1ccc(C)c(O)c1` was tested. Which activity, negative = inhibition did it give?
The activity, negative = inhibition was 9.17% [at 2.29 µM].

For `COCOc1cc(OC)ccc1C(=O)/C=C\c1ccc2c(c1)OCO2`, which AC50 is on record?
The AC50 was 1 µM (active).

`CCCCC(C=O)NC(=O)C(CC(C)C)NC(=O)OCc1ccccc1` (stereo unspecified) was tested. Which AC50 did it give?
Its AC50 is 15.8 µM (active).

`Cc1ccc(CONC(=O)/N=C/N(C)C)cc1` was tested. Which “activity, negative = inhibition” value did it give?
The value was -12.6%.

How did the AC50 turn out when `COc1ccc(CNn2c(C)nc3ccccc3c2=O)cc1` was run?
Its AC50 is 3.98 µM (active).

For `COc1cccc(C2=NOC(C(=O)Nc3cccnc3)C2)c1` (stereo unspecified), which AC50 is on record?
The AC50 was 12.6 µM (active).

`CCS(=O)(=O)N1CCC(C(=O)NCc2cccnc2)CC1` was tested. Which activity, negative = inhibition did it give?
Its activity, negative = inhibition is -2.97% [at 2.29 µM].

Which activity, negative = inhibition does the source give for `Cc1ccc(C2CC(=O)c3cnc(N4CCc5ccccc5C4)nc3C2)cc1` (stereo unspecified) here?
Its activity, negative = inhibition is -6% [at 2.29 µM].

With `Cc1ccc(C(=O)Nc2ccc(N3CCOCC3)nc2)cc1` as the compound, how does the “activity, negative = inhibition” value read?
The value was -10.3%.
